# A selection: hits, their analogues and other compounds. The true share with any hit is near 3.3%.
# USP1-UAF1 inh: USP1/UAF1 (human) deubiquitinase inhibition. O94782. recombinant USP1/UAF1, Ub-Rhodamine cleavage fluorescence. Potency, µM (titrated, usually from 57.1 µM), without a hit: at the top dose activity change, negative = inhibition, most hits filed as inhibitors. 0.23% of 390,000 active; note: potency is the fitted concentration of half-maximal effect; nearly all actives have a fitted effect of over 60% in size
#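 In this screen, compounds sit with the deubiquitinase complex (1nM) for 15 min at room temperature before Ub-Rho is added at 150nM final. Fluorescence rise is then followed for 6 reads every 60 seconds.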
# PI5P4Ka inh: PI5P4K alpha (human) kinase inhibition; PI5P4Kalpha enzyme, ADP-Glo luminescence, 60 min; active compounds read low; max response, %; 1.2% of 330,000 active; AID 652105; active = max response of -50% or lower; inconclusive = between -30% and -50%; inactive = -30% or higher; note: value at the top dose of about 77 µM
# Target sequence (P48426 whole entry, looked up): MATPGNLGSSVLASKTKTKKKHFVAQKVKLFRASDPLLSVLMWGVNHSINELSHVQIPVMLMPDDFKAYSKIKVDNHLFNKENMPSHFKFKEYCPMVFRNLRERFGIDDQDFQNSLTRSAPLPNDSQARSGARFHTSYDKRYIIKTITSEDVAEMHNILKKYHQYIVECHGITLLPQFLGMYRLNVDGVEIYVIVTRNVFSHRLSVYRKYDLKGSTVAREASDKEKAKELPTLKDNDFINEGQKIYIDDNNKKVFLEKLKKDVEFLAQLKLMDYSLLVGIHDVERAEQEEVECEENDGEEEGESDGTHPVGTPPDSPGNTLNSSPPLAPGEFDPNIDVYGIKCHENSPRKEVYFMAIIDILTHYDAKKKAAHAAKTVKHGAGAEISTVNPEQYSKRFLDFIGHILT
#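 Reactions run in 0.038 M HEPES pH 7.4, 0.28 mM EGTA, 0.1% CHAPS and 5% DMSO, with PI5P4Kalpha, substrate, compound and 5 microM ATP final, one hour at room temperature. Readout is ADP-Glo luminescence.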
# USP2a inh: inhibitors of human ubiquitin-specific protease USP2a | O75604 | USP2 core, Ub-CHOP2 coupled fluorogenic reporter, 485/531 | Potency, µM (doses to about 38.3 µM), for inactives: at the top dose activity change, negative = inhibition, hits mostly inhibitors | 0.01% of 330,000 active;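 note: potency is the fitted concentration of half-maximal effect; plate controls were DMSO wells for no effect and full inhibition by NEM control for full effect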
#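 Deubiquitinase activity read as fluorescence (485/531 nm) after Ub-CHOP2 cleavage activates the enterokinase reporter on its substrate; USP2 core 10nM, Ub-CHOP2 and substrate 25nM each, 30min compound preincubation then 60min RT; data normalized to NEM, curves fitted.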
# WRN inhibitor: blocks human WRN helicase; WRN helicase unwinding, fluorescent forked duplex, kinetic; Potency, µM (doses to about 114 µM), for the others: at the top dose activity change, negative = inhibition, usual class: inhibitors; 0.46% of 360,000 active; note: potency is the fitted concentration of half-maximal effect; nearly all actives have a fitted effect of over 55% in size
#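 Kinetic fluorescence helicase assay: unwinding of a quenched forked DNA duplex (100 nM final) with 2 mM ATP final raises red fluorescence (525/598 nm). Compounds sat 15 min at room temperature with 20 nM WRN beforehand.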
# PLK1 PBD inh: PLK1 (human) polo-box domain binding inhibition; P53350; Plk1 PBD binding of FITC phosphopeptide, fluorescence polarization; Potency, µM, without a hit: max response, negative = inhibition, usual class: inhibitors; 2.8% of 360,000 active; note: potency is the fitted concentration of half-maximal effect; series mostly up to about 57 µM; nearly all actives have a fitted effect of over 65% in size
# * = called active by the depositor; ? = inconclusive; / = no result shown; [ ] = dose if it differs, or a comment. Unless noted, calls come from the whole dose curve; as a rule, active = well fitted curve in the direction sought with a large enough effect; inconclusive = small, poorly fitted or top-dose-only effect, or another doubt; inactive = no such curve, though single readings can be large; an effect the other way counts as inactive or inconclusive. Unless noted, % is set by controls: 0 for no effect and ±100 for the full control effect.
SMILES,USP1-UAF1 inh,PI5P4Ka inh,USP2a inh,WRN inhibitor,PLK1 PBD inh
Cc1ccc(-n2c(=S)[nH]c3sc4c(c3c2=O)CCc2ccccc2-4)cc1,-24%,-18,2%,-4%,30µM*
CCc1ccccc1NC(=S)N1CCNC(=O)C1CC(=O)OC (stereo not given),2%,-9,2%,-31%,21µM*
N#CC1=C(c2ccccc2)/C(=C/c2ccccc2)OC1=O,-23%,4,4%,?,1.1µM*
CC(C)(C)OC(=O)N1O[C@H]2C[C@@H]1[C@@H]1[C@@H]2N=NN1C12CC3CC(CC(C3)C1)C2,-31%,1,-1%,-3%,-8%
CCOC(=O)C1=C(O)/C(=C\c2ccc(CNS(=O)(=O)c3ccc(Br)cc3)o2)N=C1C,-19%,-58*,2%,45µM*,?
CN(C)CCCNC(=O)N1c2ccccc2C=Cc2ccccc21,-15%,-12,0%,5%,27µM*
COc1ccc(N2CCN(C(=O)CSc3ccccc3N)CC2)cc1,-1%,/,1%,-1%[57.1 µM],24µM*
O=C(CCl)Nc1c2c(nn1-c1ccccc1)CSC2,-8%,-8,-1%,4%,27µM*
CCSS(=O)(=O)c1cccc2cccnc12,1%,-84*,3%,32µM*,2.7µM*
Cn1c(Cc2cccs2)n[nH]c1=S,-15%,0,1%,1%,27µM*
CCCC1S/C(=N/N=C/c2cccs2)NC1=O (stereo not given),-18%,-2,-1%,7%,17µM*
COc1ccc(-c2[nH]c(-c3cccc(OC)c3)nc2SCC(=O)Nc2ccc3c(c2)OCO3)cc1,-18%,/,/,/,/
CCc1cccc(N(C(=O)c2csnn2)C(C(=O)NC(C)(C)C)c2ccncc2)c1 (stereo not given),-6%,-23,0%,4%,27µM*
COc1ccc(-n2nnnc2SCC(N)=O)cc1,-9%,2,0%,0%,-7%
N#CCCN(C(=O)CSc1ccc2c(c1)OCCO2)c1ccccc1,-14%,0,2%,5%,19µM*
O=C(CSc1nccn(-c2ccc3c(c2)OCCO3)c1=O)Nc1ccccc1,-7%,-10,0%,-15%,21µM*
COc1ccc(C(=S)N2CCC(C(N)=O)CC2)cc1Br,-14%,-9,1%,0%,19µM*
COC(=O)c1ccccc1NC(=O)CN1C(=O)CSC1=O,-6%,8,0%,1%,-9%
CCCCCCSC1=C(C#N)C(=O)NC2(CCCCC2)S1,-23%,2,2%,-21%,27µM*
CC(C)NC(=O)N1CCN(S(=O)(=O)c2ccc3c(ccn3C)c2)CC1,-10%,/,/,/,/
COc1ccc(/C=C/C(=O)Nc2ccccc2)cc1S(=O)(=O)N1CCOCC1,-20%,-2,2%,1%,-4%
CC(C)(C)c1nnc(NS(=O)(=O)c2ccc(F)cc2)s1,-22%,-24,/,8%[57.1 µM],9.5µM*
CC1CCCCN1C(=O)CSc1nc(-c2ccccc2)cn1N (stereo not given),-13%,-10,1%,3%,24µM*
CCn1nnc(NC(=O)CSc2ccc(Cl)cc2)n1,13%,/,2%,?,27µM*
Cc1cn2c(=O)cc(COc3ccc(Cl)cc3)nc2s1,-4%,/,/,/,/
SMILES,USP1-UAF1 inh,PI5P4Ka inh,USP2a inh,WRN inhibitor,PLK1 PBD inh
Cc1ccc(C)c(Cn2nnc(C(=O)NCc3ccccc3)c2N)c1,-13%,/,/,/,/
O=C(O)c1ccc(N/N=C/c2ccc(-c3ccccc3)cc2)cc1,-14%,-10,0%,-6%,27µM*
CC(C)c1ccc(NC(=O)CN2C=NS(=O)(=O)c3ccccc32)cc1,-18%,/,/,/,/
COc1ccc(C=C2NC(=S)NC2=O)cc1,?,-9,/,1%,-25%
CN(C)/C=C1\C=C2C(=O)c3ccccc3N2C1=O,4.5µM*,-21,?,-27%,462%
CCn1cc2nc(SCC(=O)Nc3ccc(C)cc3)n(Cc3ccc(C)cc3)c(=O)c2n1,-30%,/,/,/,/
O=C(O)CSc1ncnc2c1sc1nc(-c3ccccc3)c3c(c12)CCC3,-9%,-7,6%,-20%,30µM*
CCCCOc1ccc(C(=O)NCCc2csc3nc(-c4ccccc4F)nn23)cc1,-14%,/,/,/,/
Oc1c(CN2CCOCC2)ccc2ccccc12,?,-9,-1%,-12%,24µM*
Cc1nc2ccccc2n1-c1ccccc1,-14%,0,3%,3%,1%
O=C(O)CCCN1C(=O)/C(=C\c2ccccc2OCc2ccccc2)SC1=S,?,-1,-7%,?,27µM*
CCOC(=O)/C(=C\c1ccc(N2CCC(c3ccccc3)=N2)cc1)C(C)=O,28µM*,16,/,?,-17%
O=c1cc(-c2ccccc2Cl)oc2c(NS(=O)(=O)c3cc(Cl)cc(Cl)c3O)ccc(O)c12,25µM*,-89*,-6%,?,15µM*
C/C(=N\NC(=O)c1cccc(S(=O)(=O)N2CCCC2)c1)c1cccs1,2%,-5,-2%,-5%,27µM*
O=C(CCN1C(=O)/C(=C/C=C/c2ccccc2)SC1=S)Nc1nccs1,-2%,-13,1%,-2%,-11%
Cc1ccc(C(=O)c2cn(CC(=O)NCc3ccccc3Cl)c3nc(C)ccc3c2=O)cc1,3%,/,/,/,/
CC(C)(C)N1C(=O)c2ccccc2NC(=O)N1Cc1ccccc1,-15%,-1,1%,-1%,-1%
COc1ccc(NC(=O)c2c(C)oc3ccc(O)c(CN4CCN(Cc5ccccc5)CC4)c23)cc1Cl,-24%,/,/,/,/
CCc1ccc(NC(=O)c2sc3nc(C)cc(C)c3c2NC(=O)c2ccccc2OC)cc1,-24%,/,/,/,/
CCCCCCn1c(SCCN2CCOCC2)nc2c1c(=O)[nH]c(=O)n2C,-15%,4,2%,7%,-17%
Cc1ccc2nc(/C(C#N)=C/c3cccc(Br)c3)[nH]c2c1,-7%,/,/,/,/
CSc1ccc(C2c3[nH]c4ccccc4c3CCN2C(=O)CCC2CCCC2)cc1 (stereo not given),-21%,/,/,/,/
CN1c2ccsc2C(O)=C(C(=S)Nc2ccccc2)S1(=O)=O,-13%,-21,4%,1%,21µM*
CCOC(=O)c1c(-c2cccc([N+](=O)[O-])c2)csc1NC(=O)C1CC1,?,/,-9%,-17%,-12%
C#CCCc1cscc1/C=[N+](\[O-])c1ccc(C(=O)OCC)cc1,-21%,?,-2%,0%,7.5µM*
CCN(CC)S(=O)(=O)c1ccc2c(c1)N(CC(=O)Nc1ccc(C)cc1C)C(=O)C1CCCN21 (stereo not given),-12%,/,/,/,/
CCc1ccc(-c2nc(CS(=O)CC(=O)NCCCN3CCC(C)CC3)c(C)o2)cc1 (stereo not given),-24%,7,0%,-5%,27µM*
